Each structure is given as a SMILES string. Values joined by “and” are separate entries in the source; they are usually repeats but may differ in a detail not shown here. Equal values may be shown once. The source holds several records for some structures; these can differ, active in one and inactive in another. Active and inactive are the calls of the source. Rule for the calls: active = hit-call score of the fitted dose curve at least 0.9, where 1 is the maximum; inactive = score below 0.9.

Read-out in experiment [1]: Monokine induced gamma interferon (MIG), CXCL9 (gene 4283)
Description: BSK_hDFCGF_MIG: BioMAP Diversity Plus: hDFCGF Assay for Monokine induced gamma interferon (MIG) Biomarker Activity (AID 2283063). The conditions noted are these: primary human foreskin fibroblasts; actives raise or lower the signal. The essentials:
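MIG signal, determined by ELISA, reflects 24 h chemical exposure of human skin primary fibroblasts. DMSO serves as negative control and baseline.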

Read-out in experiment [2]: Matrix Metallopeptidase 1 (MMP1), MMP1 (gene 4312)
The experiment can be described thus: BSK_hDFCGF_MMP1: BioMAP Diversity Plus: hDFCGF Assay for Matrix Metallopeptidase 1 (MMP1) Biomarker Activity (AID 2283064). The conditions noted are these: primary human foreskin fibroblasts; actives raise or lower the signal. The essentials:
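Primary human foreskin fibroblasts exposed to chemicals for 24 h; MMP1 measured by ELISA. Cytotoxicity tracked by SRB staining in parallel cultures; bidirectional fit relative to DMSO.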

Read-out in experiment [3]: Vascular cell adhesion molecule 1 (VCAM1), VCAM1 (gene 7412)
The experiment can be described thus: BSK_hDFCGF_VCAM1: BioMAP Diversity Plus: hDFCGF Assay for Vascular cell adhesion molecule 1 (VCAM1) Biomarker Activity (AID 2283065).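 For AC50: VCAM-1 protein level quantified by ELISA after 24 h chemical exposure.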 The conditions noted are these: primary human foreskin fibroblasts; actives raise or lower the signal. The essentials:
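Cells are dosed, cultured for 24 h, then VCAM-1 is quantified by ELISA; signal increases and decreases are both fitted relative to DMSO.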

Read-out in experiment [4]: Plasminogen activator inhibitor-1 (PAI1), SERPINE1 (gene 5054)
Description: BSK_hDFCGF_PAI1: BioMAP Diversity Plus: hDFCGF Assay for Plasminogen activator inhibitor-1 (PAI1) Biomarker Activity (AID 2283066). The conditions noted are these: primary human foreskin fibroblasts; actives raise or lower the signal. The method, boiled down: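 Human foreskin fibroblasts in the hDFCGF system were dosed with compound for 24 h; PAI-1 was quantified by ELISA. Bidirectional curve fitting used DMSO as negative control and baseline.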

Read-out in experiment [5]: Intercellular Adhesion Molecule 1 (ICAM1), ICAM1 (gene 3383)
Description: BSK_KF3CT_ICAM1: BioMAP Diversity Plus: KF3CT Assay for Intercellular Adhesion Molecule 1 (ICAM1) Biomarker Activity (AID 2283067). The conditions noted are these: primary human keratinocytes with fibroblasts; actives raise or lower the signal. The essentials: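 Dose the keratinocyte/fibroblast co-culture, wait 24 h, measure ICAM-1 by ELISA, then fit increases or decreases against DMSO. Cytotoxicity is checked in parallel cultures by SRB total-protein staining.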

Read-out in experiment [6]: Interferon-gamma inducible Protein 10 (IP10), CXCL10 (gene 3627)
Description: BSK_KF3CT_IP10: BioMAP Diversity Plus: KF3CT Assay for Interferon-gamma inducible Protein 10 (IP10) Biomarker Activity (AID 2283068). The conditions noted are these: primary human keratinocytes with fibroblasts; actives raise or lower the signal. The method, boiled down: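 KF3CT co-culture (keratinocytes + foreskin fibroblasts), 24 h compound, IP-10 by ELISA; bidirectional fit vs DMSO baseline.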

Experiment [7] in a line: BSK_KF3CT_SRB: Viability Assessment in the BioMAP Diversity Plus: KF3CT Assay (AID 2283069).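 Note: total protein by sulforhodamine B staining as a cytotoxicity measure; read 24 h after compound addition; fitted for both signal gain and loss against DMSO baseline.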 The conditions noted are these: primary human keratinocytes with fibroblasts. The essentials: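 Human keratinocyte and foreskin fibroblast co-culture exposed to chemical for 24 h. Total protein measured in parallel cultures by 0.1% sulforhodamine B staining after 10% TCA fixation, read at 560 nm; bidirectional fit relative to DMSO.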

Read-out in experiment [8]: Interleukin-1 alpha (IL1a), IL1A (gene 3552)
Description: BSK_KF3CT_IL1a: BioMAP Diversity Plus: KF3CT Assay for Interleukin-1 alpha (IL1a) Biomarker Activity (AID 2283070). The conditions noted are these: primary human keratinocytes with fibroblasts; actives raise or lower the signal. The essentials:
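Primary human keratinocyte plus foreskin fibroblast co-culture, dosed and measured at 24 h in 96-well plates. IL-1a level quantified by ELISA; bidirectional fit relative to DMSO.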

Read-out in experiment [9]: TIMP metallopeptidase inhibitor 2 (TIMP2), TIMP2 (gene 7077)
Description: BSK_KF3CT_TIMP2: BioMAP Diversity Plus: KF3CT Assay for TIMP metallopeptidase inhibitor 2 (TIMP2) Biomarker Activity (AID 2283071). The conditions noted are these: primary human keratinocytes with fibroblasts; actives raise or lower the signal. The method, boiled down: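 Human primary keratinocyte/foreskin fibroblast co-culture dosed with chemical and sampled at 24 h. TIMP-2 levels quantified by ELISA; bidirectional fitting against DMSO negative control as baseline.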

Read-out in experiment [10]: Transforming growth factor beta 1 (TGFb1), TGFB1 (gene 7040)
The experiment can be described thus: BSK_KF3CT_TGFb1: BioMAP Diversity Plus: KF3CT Assay for Transforming growth factor beta 1 (TGFb1) Biomarker Activity (AID 2283072). The conditions noted are these: primary human keratinocytes with fibroblasts; actives raise or lower the signal. The method, boiled down:
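Human keratinocyte plus foreskin fibroblast primary co-culture, dosed with chemical for 24 h. TGF-b1 quantified by ELISA. Activity fitted bidirectionally against DMSO negative control as baseline.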

With `CCOc1nc(F)cc2nc(S(=O)(=O)Nc3c(Cl)cccc3C(=O)OC)nn12`, the outcome in experiment [1], in experiment [2], in experiment [3], in [4], in [5] and in experiment [6] was inactive. Further, the result in experiment [7], in experiment [8], in experiment [9] and in [10] was inactive.

For the compound `CCO[Si](CCCN=C=O)(OCC)OCC`, the result in [1], in experiment [2], in experiment [3], in experiment [4], in [5] and in experiment [6] was inactive. Also, the result in [7], in experiment [8], in experiment [9] and in [10] was inactive.

What is called AC50 is the concentration at which the activity in the assay is half-maximal. With `CCOC(=O)c1ccccc1C(=C1C=C(Br)C(=O)C(Br)=C1)c1cc(Br)c(O)c(Br)c1`, the AC50 in [1] was 3.85 µM (active) and 3.76 µM (active); in experiment [2] it was 4.03 µM (active) and 4.34 µM (active); in experiment [3] it was 4.49 µM (active) and 3.7 µM (active); in experiment [4], 3.56 µM (active) and 3.54 µM (active); in [5], 5.2 µM (active) and 5.41 µM (active); in [6] it was 3.9 µM (active) and 3.58 µM (active). The AC50 in experiment [7] is 3.4 µM (active); in experiment [8], 3.49 µM (active) and 3.47 µM (active); in experiment [9], 3.46 µM (active) and 3.44 µM (active). The outcome in experiment [7] was inactive.

In the case of `c1ccc(-c2ccccn2)nc1`, the result in [1], in experiment [2], in experiment [3], in experiment [4], in experiment [5] and in experiment [6] was inactive. Further, the outcome in experiment [7], in experiment [8], in experiment [9] and in experiment [10] was inactive.

As to `C=CC(=O)OCC(Br)CBr` (stereo unspecified), the AC50 in [1] is 6.57 µM (active); in experiment [2], 11.8 µM (active); in [3], 1.65 µM (active); in [4] it was 8.55 µM (active); in experiment [5] it was 25.2 µM (active); in experiment [6], 30 µM (active). In addition, the AC50 in experiment [7] was 33.8 µM (active); in [8], 32.2 µM (active); in experiment [9], 32 µM (active); in experiment [10] it was 5.81 µM (active).

Turning to `CC(C)(c1cc(Br)c(OCCO)c(Br)c1)c1cc(Br)c(OCCO)c(Br)c1`, the half-maximal activity concentration (AC50) in experiment [1] is 13.1 µM (active); in [3], 7.21 µM (active); in experiment [4], 16.2 µM (active); in experiment [5], 16.2 µM (active); in [6], 9.81 µM (active); in experiment [7], 9.41 µM (active). Also, the AC50 in experiment [8] is 12.1 µM (active); in experiment [9] it was 16.2 µM (active); in experiment [10] it was 6.03 µM (active). In addition, the result in [2] was inactive.

In the case of `C=CC=CC=CCCCCC`, the result in experiment [1], in experiment [2], in [3], in experiment [4], in experiment [5] and in experiment [6] was inactive. In addition, the outcome in experiment [7], in [8], in experiment [9] and in [10] was inactive.

Take `C=C[Si](OC(C)=O)(OC(C)=O)OC(C)=O`: the outcome in [1], in experiment [2], in experiment [3], in [4], in [5] and in experiment [6] was inactive. Moreover, the outcome in [7], in [8] and in [9] was inactive.

For the compound `C/C=C\C/C=C/CCCCCCCCOC(C)=O`, the AC50 in experiment [1] was 28.3 µM (active); in experiment [2] it was 32.9 µM (active); in [3], 24.6 µM (active); in experiment [4], 28.9 µM (active); in [5], 24.6 µM (active); in [6] it was 39.4 µM (active). Also, the values for the AC50 in experiment [8], in [9] and in experiment [10] were 26.3 µM (active), 20 µM (active) and 10.8 µM (active), respectively. Besides, in [7], the result was inactive.

As for `CCCCC/C=C\C/C=C\CCCCCCCC(=O)OC`, the AC50 in experiment [1] was 35.3 µM (active); in experiment [2], 33.4 µM (active); in experiment [3], 26.9 µM (active); in [4], 28.9 µM (active); in [5] it was 31.4 µM (active); in experiment [6], 29 µM (active). For the same compound, the AC50 in experiment [7] is 31 µM (active); in experiment [8], 26.9 µM (active); in experiment [9] it was 30 µM (active); in experiment [10], 16.4 µM (active).

On to `O=C(Nc1ccccc1SSc1ccccc1NC(=O)c1ccccc1)c1ccccc1`, for which the outcome in experiment [1], in experiment [2], in experiment [3], in experiment [4], in experiment [5] and in experiment [6] was inactive. The outcome in experiment [7], in [8], in experiment [9] and in [10] was inactive.

For the compound `COc1ccc2nc(N)sc2c1`, the result in [1], in [2], in experiment [3], in [4], in experiment [5] and in experiment [6] was inactive. Further, the outcome in experiment [7], in experiment [8], in experiment [9] and in [10] was inactive.

In the case of `O=C(Cl)c1cc(C(=O)Cl)cc(C(=O)Cl)c1`, the AC50 in [1] was 16.1 µM (active); in experiment [2] it was 31.9 µM (active); in [3], 15.2 µM (active); in experiment [4], 29.8 µM (active); in experiment [5] it was 30.8 µM (active); in experiment [6] it was 35 µM (active). For the same compound, the AC50 in experiment [7] is 33.2 µM (active); in experiment [8] it was 33.8 µM (active); in experiment [9], 25.2 µM (active); in experiment [10] it was 28.2 µM (active).

As for `O=c1c2ccccc2oc2ccccc12`, the result in [1], in [2], in experiment [3], in experiment [4], in experiment [5] and in [6] was inactive. The result in [7], in experiment [8], in experiment [9] and in [10] was inactive.

In the case of `Nc1ccc(N)c(Cl)c1`, the AC50 is 17.2 µM (active) and 17.5 µM (active) in experiment [1]; 34.5 µM (active) and 33 µM (active) in [2]; 13 µM (active) and 17.1 µM (active) in experiment [3]; 26.4 µM (active) and 31.4 µM (active) in experiment [4]; 8.84 µM (active) and 11.4 µM (active) in experiment [8]. In addition, the result in experiment [5], in [6], in [7] and in experiment [9] was inactive.

For `N#[N+]c1ccc2c(S(=O)(=O)[O-])cccc2c1O`, the result in experiment [1], in experiment [2], in experiment [3], in experiment [4], in [5] and in experiment [6] was inactive. For the same compound, the result in experiment [7], in [8], in experiment [9] and in [10] was inactive.

In the case of `CO[Si](OC)(OC)c1ccccc1`, the result in experiment [1], in [2], in [3], in experiment [4], in [5] and in [6] was inactive. Moreover, the result in [7], in experiment [8] and in [9] was inactive.

As for `CCCCC(CC)COCC1CO1` (stereo unspecified), the outcome in experiment [1], in [2], in experiment [3], in experiment [4], in experiment [5] and in experiment [6] was inactive. The result in experiment [7], in experiment [8] and in experiment [9] was inactive.
